The text below walks through data of PubChem BioAssay (NCATS).

For assay [1], the system named is Nanoluciferase (engineered Oplophorus gracilirostris luciferase). The assay is described as follows: Primary Nanoluciferase (NLuc) qHTS assay for identification of artifact compounds. (AID 1845222).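 Note: series mostly up to about 54 µM; 0% = DMSO and -100% = no enzyme.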 In a few lines: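 Compounds are pinned into diluted (1:55) conditioned medium of NLuc-expressing S16 cells and held 15 min at room temperature protected from light. Nano-Glo substrate follows, and luminescence is read 5 min later.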
For orientation: qHTS replaces the single test concentration by a dilution series.

Assay [2] in a line: Primary redox qHTS assay for identification of artifact compounds. (AID 1845223).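 Note: 0% = DMSO and 100% = reference compound.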 Put shortly: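 Redox-cycling detection via DTT (250 uM final) oxidation coupled to Amplex Red (25 uM)/HRP (250 mU/mL) in HBSS. 15 min preincubation plus 30 min after DTT, room temperature. Ex/Em 525/598 nm; 4-parameter Hill fit against DMSO and 10 uM DA3003.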

Unmarked numbers belong to inactive results. Inconclusive results are not listed. The source made the active and inactive calls. Calls come from the whole dose curve; as a rule, active = well fitted curve in the direction sought with a large enough effect; inconclusive = small, poorly fitted or top-dose-only effect, or another doubt; inactive = no such curve, though single readings can be large; an effect the other way counts as inactive or inconclusive.

In the case of `C=C(CO)C(=O)O[C@H]1C[C@@]23O[C@@H]2CC/C(=C/[C@H]2OC(=O)C(=C)[C@H]12)CO[C@H]3O`, the Potency result in assay [1] and in assay [2] was “inactive” in each case.

Take `COC(=O)C1C(c2ccc(O)cc2)C(C(=O)O)C1c1ccc(O)cc1` (centres undefined): the Potency result in assay [1] and in assay [2] was “inactive” throughout.

With `CCC(C)C(=O)O[C@H]1[C@@H](O[C@H]2O[C@H](CO)[C@@H](O)[C@H](O)[C@H]2O)O[C@H](CO)[C@@H](O)[C@@H]1O` (some centres undefined), the Potency result in assay [1] and in assay [2] was “inactive” in each case.

For the compound `C/C=C(\C)C(=O)O[C@H]1C=CC(=O)O[C@H]1/C=C/[C@H](O)[C@@H](C)O`, the Potency result in assay [1] and in assay [2] was “inactive” in each case.

As to `CC1CCC2C(C(=O)O)=CC3(O)CC(C)(C)CC123` (centres undefined), the Potency result in assay [1] and in assay [2] was “inactive” throughout.

With `COc1ccc(C2COc3cc(O)ccc3C2)c(O)c1OC` (centres undefined), the Potency entry in assay [1] and in assay [2] was “inactive” throughout.

Take `CC1(C)CC[C@]2(C(=O)O[C@@H]3O[C@H](CO)[C@@H](O)[C@H](O)[C@H]3O)CC[C@]3(C)C(=CCC4[C@@]5(C)CC[C@H](O[C@@H]6O[C@H](C(=O)O)[C@@H](O[C@@H]7O[C@H](CO)[C@@H](O)[C@H](O)[C@H]7O)[C@H](O)[C@H]6O)C(C)(C)C5CC[C@]43C)C2C1` (some centres undefined): in assay [1], the activity, negative = inhibition is 4.13% [at 11.6 µM]. The redox activity (% of DA3003) in assay [2] was 3.95% [at 11.5 µM].

As for `On1ncc(C2CCNCC2)c1-c1cccc(-c2ccccc2)c1`, the Potency result in assay [1] and in assay [2] was “inactive” throughout.

Regarding `CC(C)(C)NS(=O)(=O)c1ccc(-c2ccc3[nH]nc(N)c3c2)cc1`, the Potency entry in assay [1] and in assay [2] was “inactive” in each case.

As to `CC(=O)OC(C)C(C)(O)C(=O)O[C@@H]1CC[C@]2(C)CC(=O)C(=C(C)C)C[C@H]2[C@]1(C)OC(C)=O` (some centres undefined), the Potency entry in assay [1] and in assay [2] was “inactive” each time.

Take `CC1=CCC[C@@H]2[C@](CCc3ccoc3)(C(=O)O)[C@H](C)CC[C@@]12C`: the Potency result in assay [1] and in assay [2] was “inactive” throughout.

On to `CC1CCC2(C(=O)O)CCC3(C)C(=CCC4C5(C)C[C@@H](O)[C@@H](O)C(C)(CO)C5CCC43C)C2C1(C)O` (some centres undefined), for which the Potency result in assay [1] and in assay [2] was “inactive” throughout.

`O=C(O)CCc1cccc(O)c1O[C@@H]1O[C@H](CO)[C@@H](O)[C@H](O)[C@H]1O`: the Potency entry in assay [1] and in assay [2] was “inactive” throughout.

Consider `O=C(N[C@@H]1CC[C@@H](c2cccc(F)c2F)CN(CC(F)(F)F)C1=O)N1CCC(n2c(=O)[nH]c3ncccc32)CC1`, for which the Potency result in assay [1] and in assay [2] was “inactive” in each case.

As to `COc1cc(C2CC(=O)Nc3c2cc(Br)c2ccccc32)cc(OC)c1OC` (centres undefined), the Potency result in assay [1] and in assay [2] was “inactive” throughout.

As to `COc1ccnc(CCc2nc3ncccc3[nH]2)c1`, the Potency result in assay [1] and in assay [2] was “inactive” each time.

On to `O=C(Nc1ccn(Cc2c(F)cccc2C(F)(F)F)n1)c1c(F)cccc1F`, for which the activity, negative = inhibition in assay [1] is 3.13% [at 11.6 µM]. The redox activity (% of DA3003) in assay [2] is -0.702% [at 11.5 µM].

As for `Cn1cc(Nc2cnccc2C(=O)O)c2cccnc21`, the Potency entry in assay [1] and in assay [2] was “inactive” throughout.

As for `C[C@@H]1O[C@@H](O[C@H]2[C@H](O[C@H]3[C@H](O[C@H]4CC[C@@]5(C)C(CC[C@]6(C)C5CC=C5[C@@H]7CC(C)(C)C[C@@H](O)[C@]7(C)CC[C@]56C)[C@@]4(C)CO)O[C@H](C(=O)O)[C@@H](O)[C@@H]3O)O[C@H](C(=O)O)[C@H](O)[C@@H]2O)[C@H](O)[C@H](O)[C@H]1O` (some centres undefined), the activity, negative = inhibition in assay [1] is 0% [at 11.6 µM]. In assay [2], the redox activity (% of DA3003) is -2.66% [at 11.5 µM].

Take `CC1(O)CC(O)C2C(C(=O)O)=COC(OC3OC(CO)C(O)C(O)C3OC(=O)/C=C/c3ccc(O)cc3)C21` (centres undefined): the Potency result in assay [1] and in assay [2] was “inactive” each time.

Regarding `CC1=C(CO)C2(C)CCCC(C)(C)C2C(O)C1O` (centres undefined), the Potency entry in assay [1] and in assay [2] was “inactive” in each case.

With `C=C1CC[C@@]2(OC1)O[C@H]1CC3C4CC=C5C[C@@H](O[C@@H]6O[C@@H](C)[C@H](O)[C@@H](O)[C@H]6O)C[C@@H](O[C@@H]6O[C@H](C)[C@H](O)[C@H](O)[C@H]6O[C@@H]6O[C@@H](C)[C@H](O)[C@@H](O)[C@H]6O)[C@]5(C)C4CC[C@]3(C)[C@H]1[C@@H]2C` (some centres undefined), the activity, negative = inhibition in assay [1] is -0.58% [at 11.6 µM]. The redox activity (% of DA3003) in assay [2] was 1.1% [at 11.5 µM].

`CC(C)C1(O)NC(=O)C(CC2(O)c3ccccc3N3C(=O)C(C)(C)NC32)n2c1nc1ccccc1c2=O` (centres undefined): the Potency entry in assay [1] and in assay [2] was “inactive” throughout.

As to `COC(=O)C1=CO[C@@H](O[C@@H]2O[C@H](CO)[C@@H](O)[C@H](O)[C@H]2O)[C@H]2[C@@H]1[C@H](O)[C@H](O)[C@]2(C)O`, the Potency entry in assay [1] and in assay [2] was “inactive” in each case.

On to `CC1=C(CCC(C)O[C@@H]2O[C@H](CO)[C@@H](O)[C@H](O)[C@H]2O)C(C)(C)CC(O)C1` (some centres undefined), for which the Potency entry in assay [1] and in assay [2] was “inactive” throughout.

Regarding `N[C@@H](CCNCc1ccc(Cl)cc1)C(=O)N1CCCCC1`, the Potency result in assay [1] and in assay [2] was “inactive” throughout.

Turning to `c1ccc2c(Nc3nnc(-c4ccncc4)s3)cccc2c1`, the Potency result in assay [1] and in assay [2] was “inactive” in each case.

As to `CC1CCC2(C)CCC3(C)C(=CCC4C5(C)CCC(O)C(C)(C(=O)O)C5CCC43C)C2C1C` (centres undefined), the Potency entry in assay [1] and in assay [2] was “inactive” each time.

Take `O=C(/C=C/c1ccc(O)cc1)OC[C@H]1O[C@@H](O/C(=C\c2ccccc2)C(=O)O)[C@H](O)[C@@H](O)[C@@H]1O`: the Potency result in assay [1] and in assay [2] was “inactive” in each case.

Consider `C=CC(C)(O)CCC1C(C)(O)CCC2C(C)(C)CCCC21C` (centres undefined), for which the Potency result in assay [1] and in assay [2] was “inactive” throughout.

With `CC1(C)CC[C@]2(C(=O)O)CC[C@]3(C)C(=CCC4[C@@]5(C)C(=O)C[C@H](O)[C@@](C)(CO)C5CC[C@]43C)[C@@H]2C1` (some centres undefined), the Potency result in assay [1] and in assay [2] was “inactive” in each case.

For the compound `OC[C@@]1(O)CO[C@H](OC[C@H]2O[C@@H](OC(CCCCc3ccc(O)cc3)CCc3ccc(O)cc3)[C@H](O)[C@@H](O)[C@@H]2O)[C@@H]1O` (some centres undefined), the Potency entry in assay [1] and in assay [2] was “inactive” throughout.
